PGC1a acetyl inh: inhibitors of PGC1a acetylation signal, primary screen, cell-based, U2OS, AlphaScreen, inhibitor mode; inhibition, % at 15.6 µM; AID 651687, 2012; 350,000 tested, 0.17% active; AlphaScreen anti-acetyl-lysine; with virally co-expressed GCN5 acetyltransferase;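 active means every replicate shows inhibition of at least 40%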;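 further: 0% = neutral control wells and 100% = positive control wells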
Statin myotox sup: suppressors of statin myotoxicity in C2C12 myotubes, primary screen, cell-based, single point, plate reader; 330,000 tested, 0.78% active; rescue of ATP level, % at 7.49 µM; C2C12 myotubes + simvastatin, ATP luminescence, 48 h; scaled: DMSO 0, geranylgeraniol control 100;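 active means mean ATP rescue above about 67%, or every replicate alone reaching that limit, limit read from the data, passing the limit was not always enough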;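 further: myotubes were challenged with 10 µM simvastatin during compound exposure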
AI-2 QS modul: Vibrio harveyi AI-2 quorum sensing modulators, primary screen, JMH597 strain, luminescence/OD600 ratio; 300,000 tested, 0.4% active; activity change, % at 7.5 µM; Vibrio harveyi JMH597 AI-2 luminescence/OD600 ratio, 9 h; hits give low values; strain lacks LuxN and CqsS sensors; 0 = neutral-control median; in the data active means activity change below about -75%, passing the limit was not always enough;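 further: luminescence divided by OD600 gain over 9 h not by final OD600 alone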
Rce1 inhib: yeast Rce1p protease inhibitors, primary screen, biochemical, fluorescence, cell-free homogeneous | CAAX prenyl protease 2 (Saccharomyces cerevisiae (strain ATCC 204508 / S288c)), Q03530 | yeast membranes, quenched prenylated peptide cleavage fluorescence | calls only | 290,000 tested, 0.27% active;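 active means fall in fluorescence gain of 50% or more versus controls, with final raw signal at or below 3038400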;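 further: plate controls were neutral control wells for no effect and wells lacking membranes for full effect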
Target sequence (Q03530 whole entry, looked up): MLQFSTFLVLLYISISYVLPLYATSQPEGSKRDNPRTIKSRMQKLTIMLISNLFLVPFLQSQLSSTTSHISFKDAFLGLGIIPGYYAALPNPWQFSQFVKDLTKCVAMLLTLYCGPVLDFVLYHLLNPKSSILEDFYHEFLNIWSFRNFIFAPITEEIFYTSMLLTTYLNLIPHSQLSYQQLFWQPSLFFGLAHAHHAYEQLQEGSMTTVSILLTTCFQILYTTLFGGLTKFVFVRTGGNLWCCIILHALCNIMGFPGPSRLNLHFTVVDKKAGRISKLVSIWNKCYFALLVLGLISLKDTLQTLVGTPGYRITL
HIF act: HIF pathway transcriptional activators, primary screen, cell-based, U2OS HRE-luciferase, luminescence | 300,000 tested, 0.32% active | activation, % at 7.5 µM (by protocol) | U2OS HRE-luciferase reporter; normalized: DMSO 0%, desferrioxamine 100%;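 active means mean activation of at least 10% of the iron chelator positive control signal, with at least half of replicates also reaching 10%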
Active calls of the source: *; i = inactive; · = not tested or not shown; + = active, no number; ! = a repeat was not active. Only some compounds are listed: those with a hit (about 1.3% of all), similar ones and a draw of the others.

SMILES | PGC1a acetyl inh | Statin myotox sup | AI-2 QS modul | Rce1 inhib | HIF act
CCOC(=O)C1CCN(C=Nc2cc(C)on2)CC1 | 7 | 147* | -4 | i | 1
Cc1nc(N2CCCCC2)c2c(C)c(C(=O)Nc3cccc(C(F)(F)F)c3)sc2n1 | -2 | -15 | 3 | i | -1
Cn1c(/N=C/c2c(O)ccc3ccccc23)nc2ccccc21 | -19 | 75* | 47 | i | 0
C[C@H]1CN([C@@H](C)CO)C(=O)c2cc(C3=CCCCC3)cnc2O[C@@H]1CN(C)C(=O)c1ccccc1 | -27 | -1 | · | · | ·
C[C@@H]1CN([C@H](C)CO)C(=O)Cc2cc(NC(=O)Cc3ccccc3)ccc2O[C@H]1CN(C)C | 2 | 0 | · | · | ·
CCCC(=O)Nc1ccc2c(c1)nc(CN1CCN(C(C)=O)CC1)n2C | 4 | 119* | 20 | i | 0
Cc1cc(O)c(-c2cc(C(=O)Nc3cccnc3)[nH]n2)cc1C | 1 | -8 | -1 | i | 2
O=C(COc1nncc2ccccc12)Nc1c(F)c(F)c(F)c(F)c1F | 1 | · | -6 | i | -1
COc1ccc(-n2nnnc2SCC(=O)N2CCCc3ccccc32)cc1OC | -4 | 128* | 25 | i | -3
C[C@H]1CN([C@@H](C)CO)C(=O)c2cccc(NS(=O)(=O)c3cccs3)c2O[C@H]1CN(C)C(=O)Nc1ccc(C(F)(F)F)cc1 | 5 | 24 | · | · | ·
O=c1cc(-c2ccc(O)cc2)oc2ccccc12 | -9 | 24 | 1 | i | 3
O=C(CCNC(=O)N1CC(=O)Nc2ccccc21)NCCc1cccc(F)c1 | 8 | 2 | -7 | + | 2
O=c1[nH]c2ccc(NC(=S)Nc3ccc(Cl)cc3)cc2[nH]1 | 0 | 41 | 9 | i | 0
CCOC(=O)C(=Cc1ccc(OCc2ccc([N+](=O)[O-])cc2)c(OC)c1)C(=O)OCC | 57* | · | 25 | i | 11*
C[C@H]1CCCCO[C@H](CN(C)S(=O)(=O)c2ccccc2)[C@@H](C)CN([C@@H](C)CO)C(=O)c2cc(NS(=O)(=O)c3ccc(F)cc3)ccc2O1 | -3 | · | · | · | ·
COc1cc(OC)cc(C(=O)NCc2cccnc2)c1 | 5 | 129* | 15 | i | 1
CCN(CCCNC(=O)Cn1ncc2c([nH]c3ccc(C)cc32)c1=O)c1ccccc1 | 2 | 1 | 13 | i | 0
CCOC(=O)N1CCN(S(=O)(=O)N2CCCC(C(=O)NCCc3ccc(OC)c(OC)c3)C2)CC1 (configuration not stated) | -4 | 0 | 26 | i | 0
CCC(=O)Nc1ccc2c(c1)C(=O)N(C)C[C@H](OC)[C@H](C)CN(C(=O)C1CC1)[C@@H](C)CO2 | -15 | -13 | · | · | ·
COc1ccc(-c2oc3ccccc3c2C(=O)OCc2ccccc2OC)cc1 | -15 | 12 | 20 | + | 0
CC(=O)c1cccc(NC(=O)CN(c2ccc(F)cc2)S(C)(=O)=O)c1 | · | 4 | 12 | i | 0
O=C(N[C@@H]1C=C[C@H](CC(=O)N2CCc3ccccc3C2)O[C@@H]1CO)C1CC1 | -1 | · | · | · | ·
Cc1ccc2c(c1)sc[n+]2Cc1ccccc1 | 10 | 9 | -3 | + | 4
O=C(O)CCCCCCCCCCP(=O)(c1ccccc1)c1ccccc1 | 5 | · | 6 | i | 0
COc1ccc(-c2cc(C(F)(F)F)nc(SCCC(=O)Nc3cc(C)on3)n2)cc1 | -5 | · | -2 | i | 0
SMILES | PGC1a acetyl inh | Statin myotox sup | AI-2 QS modul | Rce1 inhib | HIF act
C[C@H](CO)N1C[C@H](C)[C@H](CN(C)C(=O)C2CCC2)Oc2cc(-c3ccccc3)ccc2S1(=O)=O | -13 | 49 | · | · | ·
CCN1CC(=O)N2[C@@H](CO)[C@H](c3ccc(-c4ccccc4F)cc3)[C@@H]2C1 | 3 | · | · | · | ·
CC(C)(C)c1ccc(C(=O)c2cn[nH]c2-c2ccccc2O)cc1 | -4 | -1 | -92* | i | 2
O=C1C2C3C=CC(C4CC34)C2C(=O)N1/N=C/c1c[nH]c2ccccc12 (configuration not stated) | 106* | 11 | 19 | i | 1
C/C=C/c1ccc2c(c1)O[C@@H](CN(C)C(=O)CN(C)C)[C@@H](C)CN([C@@H](C)CO)S2(=O)=O | 2 | 0 | · | · | ·
C[C@@H]1CN([C@H](C)CO)C(=O)c2cc(C#CC3CCCCC3)cnc2O[C@H]1CN(C)C | -17 | 15 | · | · | ·
CSCC(=O)N1CCCC(CO)(Cc2ccccc2C)C1 (configuration not stated) | 109* | -18 | 9 | i | -1
N#Cc1cccc(-c2ccc(C3[C@@H]4CN(Cc5ccccc5F)C[C@H]3N4)cc2)c1 (some centres not stated) | 48*! | · | · | · | ·
OCCN(CCO)c1cc2c3ccccc3ccc2c2ccccc12 | -4 | -3 | · | · | ·
C[C@H](CO)N1C[C@H](C)[C@@H](CN(C)C(=O)c2ccncc2)Oc2ncc(-c3ccc(F)cc3)cc2C1=O | -14 | 0 | · | · | ·
O=C(NCC1CCCCC1)[C@@H]1[C@@H](CO)[C@@H]2Cn3c(ccc(-c4cccnc4)c3=O)[C@H]1N2 | -7 | · | · | · | ·
CCNc1nc(OC)nc(SCC(N)=O)n1 | 0 | 69* | -5 | i | 0
CN(C)c1ccc(O)c2c1CC1CC3[C@@H](N(C)C)C(=O)C(C(N)=O)=C(O)[C@]3(O)C(=O)C1=C2O (some centres not stated) | 7 | 7 | -87* | i | 0
O=C1CCCc2ccccc2N1Cc1cccc(F)c1 | · | · | 24 | i | -2

Source: PubChem
